PMC5540273 (PLoS ONE, 2017)

Test system: SRPK2
Conditions: concentration: 1 μM, replicates: in singlicate; n = 1
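Further: KINOMEscan kinase panel screen.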

| SMILES | %Inh [%] |
| --- | --- |
| CC(C)c1nc(-c2cccc(NS(=O)(=O)c3c(F)cccc3F)c2F)c(-c2ccnc(Nc3ccc(N4CCOCC4)nc3)n2)s1 [GSK2008607] | 0 |
| C[C@@H]1CC[C@@H](C(=O)Nc2ccccc2)CN1c1cc(-c2ccc3c(N)n[nH]c3c2)nc(N)n1 [GSK2286062] | 33 |
| COc1ccc(CNC(=O)NC2CCN(c3ccnc(Nc4ccc(F)cc4)n3)CC2)cc1 [GSK1379788] | 11 |

Test system: SRPK3
Conditions: concentration: 1 μM, replicates: in singlicate; n = 1

| SMILES | %Inh [%] |
| --- | --- |
| c1ccc(Oc2ccc(Nc3ccnc4cc(-c5ccc(CNCCN6CCOCC6)o5)ccc34)cc2)nc1 [GW567145] | 0 |
| Cn1cc(-c2[nH]c3cc(NC(=O)[C@H](N)C4CCCCC4)cc4c3c2C=NNC4=O)cn1 | 82 |
| O=C(Nc1cccc(-c2nn3ccccc3c2-c2ccnc(Nc3cccc(F)c3)n2)c1)c1c(F)ccc(F)c1Cl [GSK357952] | 0 |
| Cc1ccc(C)c(NC(=O)NC2CCN(c3ccnc(Nc4ccc(F)cc4)n3)C2)c1 (stereo not drawn) [GSK1379720] | 0 |
| O=C(Nc1n[nH]c2cc(-c3ccoc3)ccc12)C1CC1 [SB-738481] | 37 |
| COc1cccc(C(=O)Nc2cccc(Oc3ccc4nc(NC(=O)C5CC5)cn4n3)c2)c1 | 0 |
| Cc1ccc(S(=O)(=O)Nc2ccc(Nc3nccc(Nc4cccc5[nH]ncc45)n3)cc2)cc1 [GSK581271] | 9 |
| CN(C)Cc1ccc(-c2ccc3c(Nc4ccc(Oc5ccccn5)cc4)ccnc3c2)o1 [GW567148] | 0 |
| Nc1ncc(-c2ccc3nccc(-c4ccncc4)c3c2)cc1S(=O)(=O)N1CCOCC1 [GSK1627798] | 4 |
